Results filed as inconclusive are left out. Unmarked numbers belong to inactive results. Active and inactive are the calls of the source. The call rests on the fitted dose curve; in most records, active means well fitted cell-killing curve with a large enough effect in the repeat runs; inconclusive means weak or mixed curves, or effect the other way; inactive means no such curve, though single readings can be large or run the other way.
assay: qHTS assay to identify small molecule agonists of the farnesoid-X-receptor (FXR) signaling pathway - cell viability counter screen (AID 743218); details: FXR-bla HEK293T viability, CellTiter-Glo luminescence, 16 h; series mostly up to 62.6 µM; viability change, negative = cytotoxic: at the top concentration; further: nearly all actives have a fitted effect of over 45% in size
Method in brief: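 Luminescence from CellTiter-Glo, read after 30 min at RT, reports viability of GeneBLAzer FXR-UAS-bla HEK 293T cells treated 16 h with compounds in the wells used for the beta-lactamase reporter.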
On the % scale 0 is the no-effect control and ±100 the full control effect; potency means the concentration at half of the fitted maximal effect.

Row | SMILES | viability change, negative = cytotoxic | Potency
1 | CCCCC(O)(Cn1cncn1)c1ccc(Cl)cc1Cl (stereo not drawn) | -10.5% | 
2 | C=COC(C)=O | 6.58% [at 81.1 µM] | 
3 | CC(C)(CCl)C(=O)Cl | 0.106% | 
4 | CCC(Cl)CCl (stereo not drawn) | 10.1% [at 81.1 µM] | 
5 | BrCCCCBr | 10.7% | 
6 | C/C(=C\c1ccccc1)[N+](=O)[O-] |  | 13.8 µM (active)
7 | CCOC(=O)C(Cl)C(C)=O (stereo not drawn) | -4.36% [at 81.1 µM] | 
8 | OCCCBr | 2.86% [at 81.1 µM] | 
9 | C/C=C/C=O | -3.64% | 
10 | CCOP(=O)(OCC)SCCSCC | 0.935% | 
11 | COCC(C)N(C(=O)CCl)c1c(C)csc1C (stereo not drawn) | -3.01% | 
12 | CCOC(=O)[C@]1(c2ccccc2)Oc2ccccc2[C@@H]1N | -6.76% | 
13 | COc1cc(Cl)c(OC)cc1Cl | 12.7% | 
14 | CO[C@@H]1[C@H](OC(=O)NC(=O)CCl)CC[C@]2(CO2)[C@H]1[C@@]1(C)O[C@@H]1CC=C(C)C |  | 0.0021 µM (active)
15 | O=C(NCc1cccnc1)Nc1ccc([N+](=O)[O-])cc1 | -4.68% | 
16 | CN1C[C@H](CNC(=O)OCc2ccccc2)C[C@@H]2c3cccc4c3c(cn4C)C[C@H]21 |  | 13.3 µM (active)
17 | C=CC[C@]1(O)CC[C@H]2[C@@H]3CCC4=CC(=O)CCC4=C3C=C[C@@]21C | 34.6% | 
18 | C=C(C#N)CCC#N | -10.2% | 
19 | CCn1cc[n+](C)c1 |  | inactive
20 | ClCC(Br)CBr (stereo not drawn) | 24.7% | 
21 | CC(=O)C(C)(C)C | 3.34% [at 81.1 µM] | 
22 | CO/N=C(/C(=O)OC)c1ccccc1COc1ccccc1C | -3.47% | 
23 | BrCC(Br)C1CCC(Br)C(Br)C1 (stereo not drawn) | 1.33% | 

— PubChem BioAssay (Tox21)
